The results in this text go back to PubChem BioAssay AID588397 (National Center for Advancing Translational Sciences (NCATS), 2011).

The structures appear in SMILES notation. In all, about 1,300 compounds went through this assay and about 1,000 (77%) were called active. Another 7% or so got no clear call; they are omitted. The set was probably picked from earlier hits. Some of the results follow. Unmarked numbers belong to inactive results. Calls follow the shape of the dose curve; as a rule, active = well fitted inhibition curve with a large enough effect; inconclusive = small, poorly fitted or top-dose-only effect; inactive = no such curve, though single readings can be large or run the other way.
% is scaled to controls: 0 for no effect and ±100 for the full control effect; potency is read from the fitted curve at half-maximal effect.

The nature of this experiment: qHTS of small molecules that selectively kill Giardia lamblia: Hit Validation.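 Also: viability measured as ATP content by luminescence so killing lowers signal; trophozoites exposed to compounds for 48 h anaerobically at 37 °C; nearly all actives have a fitted effect of over 65% in size.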 As to conditions: Giardia lamblia trophozoite viability, dose-response; series mostly up to 38.3 µM; activity change, negative = killing: at the top concentration. The procedure, abridged:
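Anaerobic 48 hrs incubation at 37 deg C of 100 trophozoites/well with test compounds; ATPLite 1-Step luminescence, 15-30 min RT, reports cellular ATP as viability.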
In general terms: qHTS replaces the single test concentration by a dilution series.
`CC(=O)c1c(C)n([O-])c2ccccc2[n+]1=O`: the Potency is 0.65 µM (active).
`Cc1cc(N2CCN(C)CC2)nc2ccc(NC(=S)N3CCN(c4ccc(F)cc4)CC3)cc12`: the Potency was 1.3 µM (active).
As to `O=C(Nc1ccc(C(=O)O)cc1)/C(=C\C=C\c1ccccc1)NC(=O)c1ccccc1Cl`, the Potency is 6.5 µM (active).
With `Cc1ncc([N+](=O)[O-])n1CCOC(=O)c1cc(Cl)cc(Cl)c1N`, the Potency was 0.163 µM (active).
Regarding `O=[N+]([O-])c1ccc(CN2CCN(c3ccc(F)cc3)CC2)o1`, the Potency is 1.03 µM (active).
In the case of `CC(C)OC(=O)Nc1ccc2c(c1)N(C(=O)N1CCN(C)CC1)c1ccccc1CC2`, the Potency is 4.1 µM (active).
With `Cn1nc([N+](=O)[O-])nc1N1CCOCC1`, the Potency was 0.326 µM (active).
On the same count and under the same terms, to `Cc1cc(NC(=O)c2ccc(C(C)(C)C)cc2)no1` belongs 6.5 µM (active).
As for `CCOC(=O)C1=C(C)NC(=O)NC1c1ccc([N+](=O)[O-])o1` (configuration not stated), the Potency is 1.16 µM (active).
For the compound `N#Cc1c(N2CCN(c3ccc([N+](=O)[O-])cc3)CC2)[n+](=O)c2ccc(Cl)cc2n1[O-]`, the Potency is 1.3 µM (active).
Turning to `COC(=O)c1sc(NC(=O)c2ccc([N+](=O)[O-])o2)c(C#N)c1C`, the Potency was 0.29 µM (active).
Same read-out and setting: to `CCOc1ccccc1C(=O)Nc1ccc2nc(N3CCN(c4ncccn4)CC3)cc(C)c2c1` belongs 3.26 µM (active); to `Cc1ccc(-c2csc(NC(=O)c3ccc([N+](=O)[O-])o3)n2)cc1`, 1.63 µM (active).
With `COc1ccc2nc(N3CCN(C(=O)c4ccc([N+](=O)[O-])o4)CC3)sc2c1`, the Potency is 1.83 µM (active).
With `O=C(NCCO)c1ccc2c3n(nc2c1)-c1ccccc1CO3`, the Potency was 3.26 µM (active).
For `CCn1cnc2c([N+](=O)[O-])c(NS(=O)(=O)c3ccc(C)cc3)ccc21`, the Potency is 0.206 µM (active).
On to `O=C(c1ccc(CSc2nc3ccncc3[nH]2)cc1)N1CCCCCC1`, for which the Potency was 1.16 µM (active).
As for `CCN(CC)CCCC(C)Nc1c2ccc(Cl)cc2nc2ccc(OC)cc12` (configuration not stated), the Potency is 0.13 µM (active).
The same measure, in the same setting: to `Cc1nnc(SCc2ccc([N+](=O)[O-])cc2)[nH]c1=O` belongs 2.31 µM (active); to `Cc1cc(C(=O)N/N=C/c2ccc([N+](=O)[O-])s2)c2ccccc2n1`, 2.9 µM (active).
As for `O=C(CN(C1CCCCC1)S(=O)(=O)c1ccc(F)cc1)NCC1CCCO1` (configuration not stated), the Potency is 1.63 µM (active).
In the case of `Cc1cc(C)cc(NC(=O)Cn2c(=O)oc3cc(S(=O)(=O)N4CCC(C)CC4)ccc32)c1`, the “activity change, negative = killing” value is -17.3%.
Turning to `CC(=O)Nc1ccc(NS(=O)(=O)c2ccc(C)cc2)c([N+](=O)[O-])c1`, the Potency was 0.516 µM (active).
Take `CC(C)c1ccc(Nc2nnc(SCC(=O)Nc3ncc(S(=O)(=O)c4ccc([N+](=O)[O-])cc4)s3)s2)cc1`: the Potency was 2.05 µM (active).
For `Cc1cccc(-c2nnc(SCc3cc(=O)[nH]c4ccccc34)n2C)c1`, the “activity change, negative = killing” value is -23.8%.
Regarding `O=C(c1cc(COc2c(F)cccc2F)on1)N1CCc2ccccc2C1`, the “activity change, negative = killing” value is -2.25%.
Turning to `Cc1cc(C)nc(N/N=C/c2ccc(Cl)cc2)n1`, the “activity change, negative = killing” value was -13.1%.
As for `Cc1cc(C)cc(OCC(=O)N/N=C/c2ccc([N+](=O)[O-])o2)c1`, the Potency was 0.579 µM (active).
For `CSc1cccc(NS(=O)(=O)c2cn(C)cn2)c1`, the “activity change, negative = killing” value was -20.1%.
For `Cc1oc2cc([N+](=O)[O-])c(O)c([N+](=O)[O-])c2c1C(=O)c1ccc(Cl)cc1`, the Potency was 2.59 µM (active).
For `Cc1ccc(-n2nc3c(N4CCC(C(=O)NCc5cccc(F)c5)CC4)nnc(C)c3c2C)cc1`, the “activity change, negative = killing” value was -12.7%.
With `O=C(Cc1c(F)cccc1Cl)Nc1ncc([N+](=O)[O-])s1`, the Potency was 0.206 µM (active).
With `Cc1ccc(Nc2nc(=O)c3cc([N+](=O)[O-])ccc3s2)cc1`, the Potency was 7.29 µM (active).
`Cc1ccnn1CC(=O)N/N=C/c1ccc([N+](=O)[O-])s1`: the Potency is 3.65 µM (active).
For `COc1ccc(-n2nc([N+](=O)[O-])c(=NCCc3ccc(Cl)cc3)n2O)cc1`, the Potency is 1.45 µM (active).
Regarding `COc1ccc(C(=O)c2c3ccc([N+](=O)[O-])cc3[n+]([O-])n2CCCC(N)=O)cc1`, the Potency is 4.1 µM (active).
With `COc1ccc(OCC(=O)NNC(=O)C2CCN(c3ncnc4sc(C)c(C)c34)CC2)cc1`, the “activity change, negative = killing” value was -39.1%.
For the compound `NC(=O)c1ccc(Nc2ccc([N+](=O)[O-])cc2[N+](=O)[O-])cc1`, the Potency was 2.9 µM (active).
As for `Cc1c(C(=O)c2ccc(Cl)cc2[N+](=O)[O-])c2ccccn2c1CCC#N`, the Potency is 0.41 µM (active).
Turning to `CC1CCN(c2ccc(NC(=O)c3ccc([N+](=O)[O-])o3)cc2)CC1`, the Potency was 1.16 µM (active).
For the compound `O=C(Nc1ccc(S(=O)(=O)N2CCCC2)cc1)c1ccc([N+](=O)[O-])o1`, the Potency was 1.16 µM (active).
Regarding `O=c1c([N+](=O)[O-])cccn1Cc1cccc(Br)c1`, the Potency is 2.05 µM (active).
As to `c1coc(-c2nc3cc4ccccc4cc3nc2-c2ccco2)c1`, the Potency was 3.65 µM (active).
As for `O=C(NCCCO)c1cc([N+](=O)[O-])cc2c1C=Cc1ccccc1O2`, the Potency is 11.6 µM (active).
For `O=[N+]([O-])c1ccc(CSc2nnc(-c3cccnc3)o2)cc1`, the Potency was 3.65 µM (active).
Turning to `O=[N+]([O-])c1nn(-c2ccc(Cl)cc2)n(O)c1=NCc1ccccc1`, the Potency is 9.18 µM (active).
As for `CCc1ccccc1NC(=O)CC(NCc1ccccc1)C(=O)O` (configuration not stated), the “activity change, negative = killing” value was -10.3%.
Turning to `O=C(N/N=C/c1ccc([N+](=O)[O-])s1)c1ccccc1Br`, the Potency is 1.63 µM (active).
On to `CCNc1nc(NCC)nc(N/N=C/c2ccc([N+](=O)[O-])o2)n1`, for which the Potency was 2.59 µM (active).
On the same count and under the same terms, to `O=[N+]([O-])c1nn(-c2ccc3c(c2)OCCO3)n(O)c1=Nc1ccc(Cl)cc1` belongs 1.3 µM (active); to `O=C(COc1cccnc1[N+](=O)[O-])Nc1ccc2c(c1)OCO2`, 5.16 µM (active).
For the compound `Cc1ccc([N+](=O)[O-])c(C(=O)Nc2cccnc2Cl)c1`, the “activity change, negative = killing” value is -9.71%.
For `CSCCC(NC(=O)c1ccco1)C(=O)OCc1cc([N+](=O)[O-])cc2c1OCOC2` (configuration not stated), the Potency was 4.6 µM (active).
For the compound `Cc1ncc([N+](=O)[O-])n1CCN1C(=O)c2ccccc2C1=O`, the Potency was 0.65 µM (active).
Regarding `Cc1ccc(S(=O)(=O)CC(=O)Nc2ncc([N+](=O)[O-])s2)cc1`, the Potency was 0.579 µM (active).
With `O=[N+]([O-])c1cccn2cc(-c3ccc(Br)cc3)nc12`, the Potency was 0.729 µM (active).
Still for that read-out and setting: to `Cc1ccccc1C(=O)N/N=C/c1ccc([N+](=O)[O-])s1` belongs 1.45 µM (active); to `CC(C)C(=O)N1CCN(c2ccc(NC(=O)c3ccc([N+](=O)[O-])o3)cc2)CC1`, 1.03 µM (active); to `CC(=O)CSc1ccc(-c2nc3cc(C)c(C)cc3[nH]2)cn1`, 2.05 µM (active).
As for `O=[N+]([O-])c1cc2cccnc2c2ncccc12`, the Potency was 1.83 µM (active).
Turning to `O=[N+]([O-])c1ccc(N2CCN(Cc3ccc([N+](=O)[O-])o3)CC2)cc1`, the Potency is 0.516 µM (active).
On the same count and under the same terms, in the case of `Cc1cc(C(=O)N/N=C/c2ccc([N+](=O)[O-])o2)c(C)o1` it was 0.579 µM (active); in that of `CN=C1C=C/C(=N/N=c2\ccn(O)cc2C)C=C1C`, 1.45 µM (active).
For the compound `Cc1ncc([N+](=O)[O-])n1CC(O)CCl` (configuration not stated), the Potency was 1.16 µM (active).
In the case of `COCc1ccc(C(=O)N2CCCC(C(=O)c3ccc(Cl)cc3C)C2)o1` (configuration not stated), the “activity change, negative = killing” value is 23.6%.
With `Cc1c(Cl)cccc1N=c1c([N+](=O)[O-])nn(-c2ccccc2)n1O`, the Potency is 0.516 µM (active).
Take `Cc1ccc(CNC(=O)c2cc(-c3ccccc3C)n(CC3CC(c4cccc([N+](=O)[O-])c4)=NO3)n2)cc1` (configuration not stated): the Potency is 2.9 µM (active).
The same measure, in the same setting: in the case of `Cc1ccc(N=Nc2c(O)ccc3n[nH]nc23)cc1` it was 3.65 µM (active); in that of `COc1cccc(/C=C2\Oc3ccc(O)cc3C2=O)c1O`, 3.26 µM (active).
With `Cn1nc(-c2cccnc2)nc2c(=O)n(C)c(=O)nc1-2`, the Potency was 4.1 µM (active).
As for `O=C(/C=C/c1cccc([N+](=O)[O-])c1)c1ccco1`, the Potency is 7.29 µM (active).
`Cc1ccc(CNC(=O)c2cc(S(=O)(=O)N3CCOCC3)cn2C)cc1`: the “activity change, negative = killing” value was -15.8%.
For the compound `CC(=O)Nc1ccc(S(=O)(=O)NCCC(=O)N2CCN(c3ccccc3Cl)CC2)cc1`, the “activity change, negative = killing” value is -25.3%.
Take `COc1ccc(C(=O)c2c(C)oc3cc([N+](=O)[O-])c(O)c([N+](=O)[O-])c23)cc1`: the Potency is 1.83 µM (active).
Consider `c1cc(-c2cc3cc(N4CCOCC4)ccc3o2)cs1`, for which the Potency is 2.05 µM (active).
The same measure, in the same setting: in the case of `COc1ccc2c3n([n+]([O-])c2c1)CCN=C3c1ccc(Cl)cc1` it was 0.579 µM (active).
On to `CN(C(=O)c1cc([N+](=O)[O-])ccc1NCc1cccnc1)c1ccccc1`, for which the “activity change, negative = killing” value is -18%.
On to `O=C(Nc1ccc2c(c1)nc1n2CCSC1)c1ccco1`, for which the Potency was 4.6 µM (active).
Still for that read-out and setting: in the case of `CCCc1ccc(-c2cc(C(=O)N/N=C/c3ccc([N+](=O)[O-])o3)c3ccccc3n2)cc1` it was 1.63 µM (active).
For the compound `C[C@@H]1CN([C@H](C)CO)C(=O)c2cc(NC(=O)Nc3ccc4c(c3)OCO4)ccc2O[C@H]1CN(C)Cc1ccncc1`, the “activity change, negative = killing” value is -43.5%.
Turning to `CC(=O)O[C@@H]1[C@@H](O)CN[C@@H]1Cc1ccccc1`, the Potency was 0.579 µM (active).
Same read-out and setting: to `O=C(Nc1ccc2[nH]ccc2c1)c1ccccc1` belongs 2.05 µM (active).
The same measure, in the same setting: in the case of `C/C(=N\NC(=O)COc1ccc(C)cc1Br)c1cc([N+](=O)[O-])cs1` it was 1.63 µM (active).
For the compound `O=C(Nc1ccc(OCC(=O)N2CCOCC2)cc1)c1ccccc1F`, the Potency was 7.29 µM (active).
On to `COc1ccccc1NC(=O)C(=O)N/N=C/c1ccc([N+](=O)[O-])s1`, for which the Potency was 2.05 µM (active).
For the compound `COC(=O)[C@]1(C)N[C@H](CN(C)S(=O)(=O)c2ccc(-c3ccccc3)cc2)[C@@H]2C(=O)N(C)C(=O)[C@@H]21`, the “activity change, negative = killing” value is -15.1%.
Take `O=C1/C(=C/c2ccc(O)c([N+](=O)[O-])c2)SC(=S)N1Cc1ccccc1`: the Potency is 1.45 µM (active).
Turning to `CCNc1ccc(N=Nc2c(C)n(C)n(-c3ccccc3)c2=O)cc1`, the Potency is 0.729 µM (active).
Consider `O=c1c([N+](=O)[O-])cccn1Cc1cccc(Cl)c1`, for which the Potency was 4.6 µM (active).
The same measure, in the same setting: in the case of `Cc1cc(N2CCN(C)CC2)nc2ccc(NC(=S)N3CCN(c4cccc(Cl)c4)CC3)cc12` it was 1.16 µM (active).
Consider `CCCOc1ccc(CCC(=O)N/N=C/c2ccc([N+](=O)[O-])o2)cc1`, for which the Potency was 0.729 µM (active).
For `CCCOC(=O)/C(=C\c1ccc([N+](=O)[O-])o1)NC(=O)c1ccccc1`, the Potency is 0.729 µM (active).
